Eleven molecules from ChEMBL document CHEMBL3988442, “University of Dundee, Small-Polar-MMV Screening Library” (2021) can be followed below.

For some of these results: Results with a measured potency or affinity are listed apart.

Holding throughout (set-up): scale not given: direction of the effect not stated beside the values
Assay [1] deals with Protein translocase subunit SecA (Escherichia coli (strain K12)) (UniProt P10408). As to the kind of experiment: Assay to Identify E. coli SecA ATPase Inhibitors. The class given is functional. To be noted: 30 µM.
Protein translocase subunit SecA (Escherichia coli (strain K12)), sequence (P10408 whole entry): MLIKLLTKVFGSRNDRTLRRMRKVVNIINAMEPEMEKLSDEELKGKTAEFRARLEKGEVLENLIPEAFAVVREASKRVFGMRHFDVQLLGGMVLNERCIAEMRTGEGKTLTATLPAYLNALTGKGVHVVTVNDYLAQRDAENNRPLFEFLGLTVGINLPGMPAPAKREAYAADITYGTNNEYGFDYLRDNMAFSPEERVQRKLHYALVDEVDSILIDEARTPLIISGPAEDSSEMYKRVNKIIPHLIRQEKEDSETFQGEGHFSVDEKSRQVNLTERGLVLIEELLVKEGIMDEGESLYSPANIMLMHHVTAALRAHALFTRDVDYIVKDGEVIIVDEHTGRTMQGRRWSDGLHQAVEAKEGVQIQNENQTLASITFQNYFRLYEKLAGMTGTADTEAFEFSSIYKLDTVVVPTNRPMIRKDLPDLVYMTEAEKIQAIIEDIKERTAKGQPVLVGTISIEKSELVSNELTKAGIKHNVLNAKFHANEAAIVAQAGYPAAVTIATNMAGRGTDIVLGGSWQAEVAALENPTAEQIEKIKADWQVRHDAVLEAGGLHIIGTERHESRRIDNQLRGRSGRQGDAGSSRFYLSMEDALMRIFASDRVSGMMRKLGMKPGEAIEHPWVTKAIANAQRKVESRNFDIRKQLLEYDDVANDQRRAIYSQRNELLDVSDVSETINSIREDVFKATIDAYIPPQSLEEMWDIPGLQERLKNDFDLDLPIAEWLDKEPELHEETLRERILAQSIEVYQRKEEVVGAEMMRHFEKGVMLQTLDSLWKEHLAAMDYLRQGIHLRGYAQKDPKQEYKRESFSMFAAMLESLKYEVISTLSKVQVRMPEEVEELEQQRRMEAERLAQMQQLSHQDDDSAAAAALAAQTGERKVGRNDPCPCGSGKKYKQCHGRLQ
In assay [2] the target is T1, Ubiquitin-activating enzyme e1, putative (Leishmania donovani (strain BPK282A1)) (UniProt E9BSI1).
T1 sequence (whole entry): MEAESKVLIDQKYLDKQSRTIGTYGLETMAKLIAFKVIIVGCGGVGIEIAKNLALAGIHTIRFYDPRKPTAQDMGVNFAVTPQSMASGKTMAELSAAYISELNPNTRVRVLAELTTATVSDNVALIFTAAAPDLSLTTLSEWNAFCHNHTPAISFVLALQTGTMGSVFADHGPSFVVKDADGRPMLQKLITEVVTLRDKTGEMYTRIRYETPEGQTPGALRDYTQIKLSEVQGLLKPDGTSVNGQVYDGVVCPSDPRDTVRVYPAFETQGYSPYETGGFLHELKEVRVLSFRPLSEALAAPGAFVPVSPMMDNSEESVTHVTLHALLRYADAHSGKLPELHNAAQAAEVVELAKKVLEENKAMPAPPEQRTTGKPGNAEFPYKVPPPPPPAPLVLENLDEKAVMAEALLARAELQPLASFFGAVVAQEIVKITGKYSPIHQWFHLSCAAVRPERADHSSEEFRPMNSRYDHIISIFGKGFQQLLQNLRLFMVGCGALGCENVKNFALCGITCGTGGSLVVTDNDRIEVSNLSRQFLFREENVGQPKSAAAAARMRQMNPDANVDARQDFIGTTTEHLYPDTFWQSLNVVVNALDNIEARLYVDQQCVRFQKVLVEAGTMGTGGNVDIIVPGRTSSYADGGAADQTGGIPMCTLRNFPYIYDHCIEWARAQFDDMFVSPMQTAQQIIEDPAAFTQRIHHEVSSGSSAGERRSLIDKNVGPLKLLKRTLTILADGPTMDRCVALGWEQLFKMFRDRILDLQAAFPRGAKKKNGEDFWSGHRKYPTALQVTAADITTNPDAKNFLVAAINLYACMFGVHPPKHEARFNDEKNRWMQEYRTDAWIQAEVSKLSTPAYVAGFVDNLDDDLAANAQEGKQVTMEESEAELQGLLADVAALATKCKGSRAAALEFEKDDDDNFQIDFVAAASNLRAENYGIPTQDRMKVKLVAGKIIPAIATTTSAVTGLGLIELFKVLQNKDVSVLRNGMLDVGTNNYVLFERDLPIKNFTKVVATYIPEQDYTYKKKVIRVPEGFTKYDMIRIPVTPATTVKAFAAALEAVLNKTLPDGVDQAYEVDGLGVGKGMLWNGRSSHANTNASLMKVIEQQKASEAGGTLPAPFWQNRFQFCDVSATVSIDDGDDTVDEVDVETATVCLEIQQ
As to the kind of experiment: Leishmania donovani Ubiquitin Activating Enzyme (LdE1). The format is functional. The note with it: 30 µM.

Assay [3] has as its target AMP-activated protein kinase, AMPK (Homo sapiens) (UniProt P54646+O43741+P54619+Q9UGJ0+Q9Y478+Q13131+Q9UGI9). As to the kind of experiment: AMP-dependent Kinase enzyme assay. An in vitro enzyme assay that detects ADP turnover that is directly proportional to AMPK activity. This uses naive AMPK that is activated during the assay with MK-8722. The note with it: 30 µM. The format is functional.

Assay [4] has as its target Sialic acid-binding Ig-like lectin 9 (Homo sapiens) (UniProt Q9Y336). As to the kind of experiment: Hs-Siglec9 ALPHAscreen SOP 20170721. To be noted: 10 µM. (Alpha assays give light when donor and acceptor beads are brought close together.)
For assay [5], the system named is Trypanosoma cruzi. As to the kind of experiment: Trypanosoma cruzi phosphomannomutase and mannose-1-phosphate guanylyltransferase assay. The format is functional. To be noted: 10 µM.
The target in assay [6] is T2, Arginase-2, mitochondrial (Homo sapiens) (UniProt P78540).
T2 sequence (whole entry): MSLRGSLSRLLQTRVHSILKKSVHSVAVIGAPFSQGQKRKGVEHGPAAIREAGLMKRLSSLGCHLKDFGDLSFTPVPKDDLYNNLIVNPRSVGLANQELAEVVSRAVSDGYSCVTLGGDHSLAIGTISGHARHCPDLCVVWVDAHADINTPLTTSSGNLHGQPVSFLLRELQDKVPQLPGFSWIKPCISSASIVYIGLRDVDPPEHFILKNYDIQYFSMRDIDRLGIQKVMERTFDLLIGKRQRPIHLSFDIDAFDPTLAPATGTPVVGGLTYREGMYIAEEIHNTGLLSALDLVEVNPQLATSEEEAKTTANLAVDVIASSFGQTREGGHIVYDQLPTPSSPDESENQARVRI
As to the kind of experiment: in vitro enzyme assay to detect the production of urea directly proportional to the activity of Arginase II. Also: in the data most compounds retested in dose-response had high values. To be noted: 33.3 µM. The format is functional.

For assay [7], the target named is T3, Proteasome subunit beta (Trypanosoma cruzi) (UniProt O96673).
T3 sequence (whole entry): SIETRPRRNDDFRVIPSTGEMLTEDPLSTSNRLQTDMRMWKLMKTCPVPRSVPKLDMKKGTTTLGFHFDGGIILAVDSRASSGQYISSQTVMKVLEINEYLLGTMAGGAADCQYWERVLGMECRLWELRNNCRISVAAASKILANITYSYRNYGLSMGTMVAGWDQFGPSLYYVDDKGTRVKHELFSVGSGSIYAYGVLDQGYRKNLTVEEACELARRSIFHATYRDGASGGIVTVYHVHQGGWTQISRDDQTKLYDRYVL
As to the kind of experiment: Trypanosoma cruzi proteasome chymotrypsin-like activity (TcProtChymo) assay. Also: in the data most compounds retested in dose-response had high values. The format is functional. The note with it: 9.37 µM.

For assay [8], the species on record is Homo sapiens. As to the kind of experiment: To identify inhibition of the IFN signalling (Jak-Stat) pathway via expression of an eGFP reporter gene under the control of an IFN-stimulated response element (ISRE) containing MxA promoter. To be noted: 30 µM. The class given is functional. For orientation: Reporter assays use an easily measured gene product as a stand-in for the process of interest.

In assay [9] the target is T4, Tyrosyl-tRNA synthetase, putative (Trypanosoma cruzi (strain CL Brener)) (UniProt Q4DSP6).
T4 sequence (whole entry): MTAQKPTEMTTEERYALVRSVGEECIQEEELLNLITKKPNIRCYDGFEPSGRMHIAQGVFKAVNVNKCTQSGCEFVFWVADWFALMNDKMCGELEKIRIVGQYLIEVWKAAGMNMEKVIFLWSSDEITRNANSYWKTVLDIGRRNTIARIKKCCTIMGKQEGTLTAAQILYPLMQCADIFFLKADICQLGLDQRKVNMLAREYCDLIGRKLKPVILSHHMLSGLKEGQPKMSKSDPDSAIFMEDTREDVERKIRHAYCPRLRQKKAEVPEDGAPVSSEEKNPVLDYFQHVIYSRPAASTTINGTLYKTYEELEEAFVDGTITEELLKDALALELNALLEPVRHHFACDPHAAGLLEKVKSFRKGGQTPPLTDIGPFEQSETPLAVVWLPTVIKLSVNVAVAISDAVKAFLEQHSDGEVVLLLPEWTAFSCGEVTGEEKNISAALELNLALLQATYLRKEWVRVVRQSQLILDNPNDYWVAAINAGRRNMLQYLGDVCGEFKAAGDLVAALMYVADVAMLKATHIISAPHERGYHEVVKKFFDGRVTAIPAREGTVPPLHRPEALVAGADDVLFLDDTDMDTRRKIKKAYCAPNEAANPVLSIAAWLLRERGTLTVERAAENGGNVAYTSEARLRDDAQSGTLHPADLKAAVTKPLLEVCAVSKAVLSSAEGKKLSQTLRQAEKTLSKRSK
As to the kind of experiment: Trypanosoma cruzi tyrosyl tRNA synthetase (TcYRS) _High Tyrosine SOP. Also: in the data most compounds retested in dose-response had high values. The format is functional. To be noted: 30 µM.

The target of assay [10] is T4, Tyrosyl-tRNA synthetase, putative (Trypanosoma cruzi (strain CL Brener)). As to the kind of experiment: Trypanosoma cruzi tyrosyl tRNA synthetase (TcYRS) SOP. The class given is functional. The note with it: 30 µM.
In assay [11] the target is Chromo domain-containing protein 1 (Saccharomyces cerevisiae (strain ATCC 204508 / S288c) (Baker's yeast)) (UniProt P32657). As to the kind of experiment: ScCHD-1 Enzyme Inhibition Assay. Also: in the data most compounds retested in dose-response had high values. The format is functional. To be noted: 30 µM.
Chromo domain-containing protein 1 (Saccharomyces cerevisiae (strain ATCC 204508 / S288c) (Baker's yeast)), sequence (P32657 whole entry, the tested form may be a part): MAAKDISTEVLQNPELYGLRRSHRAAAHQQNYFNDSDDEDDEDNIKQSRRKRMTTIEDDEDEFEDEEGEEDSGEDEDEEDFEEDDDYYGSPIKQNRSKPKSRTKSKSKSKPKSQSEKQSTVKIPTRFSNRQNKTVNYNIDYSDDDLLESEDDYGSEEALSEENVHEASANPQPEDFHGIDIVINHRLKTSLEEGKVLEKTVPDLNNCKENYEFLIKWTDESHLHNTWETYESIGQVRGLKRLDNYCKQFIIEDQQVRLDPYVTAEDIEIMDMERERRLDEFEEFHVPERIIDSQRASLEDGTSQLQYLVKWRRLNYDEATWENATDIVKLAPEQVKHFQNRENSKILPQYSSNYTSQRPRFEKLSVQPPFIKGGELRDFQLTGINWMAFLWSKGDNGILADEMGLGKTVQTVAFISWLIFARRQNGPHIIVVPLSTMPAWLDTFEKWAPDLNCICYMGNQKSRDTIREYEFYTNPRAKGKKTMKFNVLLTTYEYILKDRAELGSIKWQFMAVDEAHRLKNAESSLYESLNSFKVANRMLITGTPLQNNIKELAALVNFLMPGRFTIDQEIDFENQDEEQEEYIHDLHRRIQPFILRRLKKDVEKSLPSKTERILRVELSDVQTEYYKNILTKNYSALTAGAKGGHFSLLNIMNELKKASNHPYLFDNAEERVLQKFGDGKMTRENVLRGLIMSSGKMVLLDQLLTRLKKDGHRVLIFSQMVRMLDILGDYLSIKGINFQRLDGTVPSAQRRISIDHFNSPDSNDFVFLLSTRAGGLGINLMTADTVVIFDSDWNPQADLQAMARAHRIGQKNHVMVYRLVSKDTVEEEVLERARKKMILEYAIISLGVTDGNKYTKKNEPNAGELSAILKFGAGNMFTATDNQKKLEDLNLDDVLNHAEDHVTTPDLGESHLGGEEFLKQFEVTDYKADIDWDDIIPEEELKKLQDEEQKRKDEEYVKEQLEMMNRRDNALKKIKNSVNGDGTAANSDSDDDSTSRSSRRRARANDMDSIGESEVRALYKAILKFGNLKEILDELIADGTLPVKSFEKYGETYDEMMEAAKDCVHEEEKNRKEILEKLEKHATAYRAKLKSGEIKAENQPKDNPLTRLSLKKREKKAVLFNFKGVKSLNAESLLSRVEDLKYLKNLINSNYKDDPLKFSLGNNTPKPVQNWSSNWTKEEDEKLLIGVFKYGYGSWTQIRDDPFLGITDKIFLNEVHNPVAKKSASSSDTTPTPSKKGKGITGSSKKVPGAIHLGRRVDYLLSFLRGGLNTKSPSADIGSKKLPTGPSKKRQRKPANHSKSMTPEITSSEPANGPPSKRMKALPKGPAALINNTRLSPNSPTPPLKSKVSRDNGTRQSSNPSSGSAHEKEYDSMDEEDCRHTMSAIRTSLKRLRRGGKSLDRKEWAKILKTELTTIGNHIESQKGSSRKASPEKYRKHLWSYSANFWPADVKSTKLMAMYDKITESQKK

Sialic acid-binding Ig-like lectin 9 (Homo sapiens), sequence (Q9Y336 whole entry): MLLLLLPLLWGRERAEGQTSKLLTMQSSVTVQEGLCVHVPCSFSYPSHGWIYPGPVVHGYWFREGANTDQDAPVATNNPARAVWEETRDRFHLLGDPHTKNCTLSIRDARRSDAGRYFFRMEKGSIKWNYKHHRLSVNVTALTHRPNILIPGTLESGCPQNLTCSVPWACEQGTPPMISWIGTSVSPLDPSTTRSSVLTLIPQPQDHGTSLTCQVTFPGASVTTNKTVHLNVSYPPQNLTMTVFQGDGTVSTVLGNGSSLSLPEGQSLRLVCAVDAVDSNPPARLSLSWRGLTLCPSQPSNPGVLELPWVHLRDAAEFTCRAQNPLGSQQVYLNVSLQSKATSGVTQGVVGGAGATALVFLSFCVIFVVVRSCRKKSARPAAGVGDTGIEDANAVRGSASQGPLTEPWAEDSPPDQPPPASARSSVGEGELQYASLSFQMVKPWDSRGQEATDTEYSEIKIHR

Regarding `COc1ccc(OCc2sc(C3(O)CCCNCC3)nc2C)cc1` (stereo unspecified), the Percent Effect is -4.47% in [1]; 9.46% in assay [2]; 3.29% in assay [3]; 4.34% in [4]; -1.58% in assay [5]; 3.48% in assay [6]. Also, the Percent Effect in assay [7] is 4.52%; in assay [8] it was 2.06%; in assay [9], 3.23%; in [10], 6.49%; in assay [11] it was -17.3%.
Consider `CC(C(=O)N1CCCN(c2ncccc2C#N)CC1)n1cccn1` (stereo unspecified), for which the Percent Effect in assay [1] is -3.42%; in assay [2], 10.5%; in assay [3], 0.522%; in [4], -3.82%; in [5], -6.63%; in [6] it was 4.68%. Moreover, the Percent Effect in assay [7] was 4.32%; in assay [8], 3.06%; in [9], 5.42%; in assay [10], 11.1%; in assay [11], -6.77%.
For the molecule `CC(O)CN1CCN(C(=O)c2cn(-c3ccccc3Cl)nn2)CC1` (stereo unspecified), the Percent Effect in [1] was -1.74%; in assay [2], 10.8%; in [3] it was -3.04%; in assay [4], 16.5%; in assay [5] it was 2.44%; in [6], 5.71%. Further, the Percent Effect in [7] was 4.21%; in [8], -2.08%; in [9], 3.23%; in assay [10] it was 13.6%; in [11], -4.02%.
Regarding `c1ccc(-c2cnc(CNCC3CCCN3c3cccnn3)o2)cc1` (stereo unspecified), the Percent Effect in [1] is -1.23%; in assay [2], -5.2%; in assay [3], 3.3%; in assay [4], -5.27%; in assay [5], 1.86%; in [6] it was 3.16%. The Percent Effect in assay [7] was 15.8%; in assay [8], 0.932%; in [9] it was 16.2%; in [10], 21.2%; in [11], -20.7%.
For the molecule `Cc1cc2c(=O)n3c(nc2s1)CCN(C(=O)c1scnc1C)CC3`, the Percent Effect in assay [1] is -1.99%; in assay [2], 9.46%; in assay [3] it was 9.3%; in [4], 2.42%; in [5] it was -1.58%; in assay [6], -5.34%. The Percent Effect in assay [7] was 7.49%; in assay [8], -18%; in [9] it was -1.07%; in assay [10], 11.7%; in [11], -8.95%.
Regarding `Cc1noc(C)c1CN1CCN(CC2CC2)c2ncccc2C1`, the Percent Effect in assay [1] was -0.988%; in assay [2], 5.33%; in assay [3] it was -0.194%; in assay [4], -3.6%; in assay [5], -5.71%; in assay [6], 3.5%. In addition, the Percent Effect was 4.49% in [7]; 23% in assay [8]; 4.25% in assay [9]; 8.97% in assay [10]; -3.22% in [11].
In the case of `CC(C)c1n[nH]c(C(=O)Nc2ccnn2C(C)C)c1Br`, the Percent Effect in [1] was -9.82%; in assay [2] it was 12.7%; in [3] it was -6.58%; in assay [4] it was 19.3%; in assay [5], 8.4%; in assay [6], -6.84%. The Percent Effect in assay [7] was 9.42%; in assay [8] it was 39.4%; in assay [9], 7.39%; in assay [10], 13.9%; in assay [11], -9.92%.
As for `CCC(CNC(=O)c1ccc(=O)[nH]n1)N1CCc2ccccc2C1` (stereo unspecified), the Percent Effect is 0.395% in assay [1]; 13.5% in assay [2]; -10.4% in [3]; 10.4% in [4]; 3.48% in assay [5]; 11.4% in assay [6]. Also, the Percent Effect in [7] was 17.9%; in assay [8], 2.58%; in [9], 7.94%; in [10], 12.2%; in [11], -3.16%.
Turning to `CN(CCO)C(=O)c1coc(CN2CCN(c3ccccc3F)CC2)n1`, the Percent Effect is -2.04% in assay [1]; 13.3% in assay [2]; -1.48% in assay [3]; 17.7% in assay [4]; -0.0974% in assay [5]; 49.5% in assay [6]. Besides, the Percent Effect in assay [7] turned out to be 20.2%; in assay [8], 11.4%; in [9], 6.01%; in assay [10], 21%; in assay [11] it was 97.1%.
On to `Cn1ccnc1CN1CCCN(C(=O)c2ccc(Cl)o2)CC1`, for which the Percent Effect in [1] was -4.86%; in assay [2], 0%; in assay [3], -1.55%; in [4], 4.15%; in [5], 1.4%; in assay [6] it was 1.44%. In addition, the Percent Effect in assay [7] is 3.13%; in assay [8], -16.8%; in [9] it was 2.46%; in assay [10] it was 1.24%; in [11], 0.744%.
Take `COCCN1C(=O)CC(N2CCN(c3ccc(F)cc3)CC2)C1=O` (stereo unspecified): the Percent Effect is 0.82% in assay [1]; 10.5% in [2]; 2.05% in [3]; -7.33% in assay [4]; -0.0974% in [5]; -1.18% in assay [6]. The Percent Effect in [7] was 10.3%; in assay [8], 14.5%; in assay [9], -3.19%; in assay [10] it was 5.2%; in assay [11] it was -4.78%.
